GDH-TPI counter: counter-screen for M. tuberculosis FBA inhibitors: GDH-TPI coupled enzymes | GDH-TPI coupled enzyme counterscreen, NADH absorbance | inhibition, % at 4.8 µM | 360,000 tested, 1.2% active | AID 588335; in the data active means inhibition above about 30%;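 further: 0% = DMSO wells and 100% = wells lacking the enzyme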
BJeLR lethal: kills HRASV12-expressing BJeLR cells. BJeLR (HRASV12) viability, CellTiter-Glo ATP luminescence, 48 h. inhibition, % (test concentration not listed). 300,000 tested, 0.17% active. AID 1554; in the data active means inhibition above about 50%
PrPC surface inh: inhibitors of human cell surface prion protein PrPC. TR-FRET read-out. inhibition, % at 13.8 µM. P04156. 370,000 tested, 0.43% active. AID 720596; in the data active means inhibition above about 24%; further: 0% = median of the test wells and 100% = reference compound wells
RecA splice inh: inhibitors of M. tuberculosis RecA intein splicing. 290,000 tested, 0.75% active. inhibition, % (concentration not given with the values). cell-free RecA intein splicing, fluorescence. AID 2221; in the data active means inhibition above about 30%;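 further: 0% = vehicle wells and 100% = reference inhibitor control wells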
Target sequence (P9WHJ3 whole entry, looked up, canonical isoform): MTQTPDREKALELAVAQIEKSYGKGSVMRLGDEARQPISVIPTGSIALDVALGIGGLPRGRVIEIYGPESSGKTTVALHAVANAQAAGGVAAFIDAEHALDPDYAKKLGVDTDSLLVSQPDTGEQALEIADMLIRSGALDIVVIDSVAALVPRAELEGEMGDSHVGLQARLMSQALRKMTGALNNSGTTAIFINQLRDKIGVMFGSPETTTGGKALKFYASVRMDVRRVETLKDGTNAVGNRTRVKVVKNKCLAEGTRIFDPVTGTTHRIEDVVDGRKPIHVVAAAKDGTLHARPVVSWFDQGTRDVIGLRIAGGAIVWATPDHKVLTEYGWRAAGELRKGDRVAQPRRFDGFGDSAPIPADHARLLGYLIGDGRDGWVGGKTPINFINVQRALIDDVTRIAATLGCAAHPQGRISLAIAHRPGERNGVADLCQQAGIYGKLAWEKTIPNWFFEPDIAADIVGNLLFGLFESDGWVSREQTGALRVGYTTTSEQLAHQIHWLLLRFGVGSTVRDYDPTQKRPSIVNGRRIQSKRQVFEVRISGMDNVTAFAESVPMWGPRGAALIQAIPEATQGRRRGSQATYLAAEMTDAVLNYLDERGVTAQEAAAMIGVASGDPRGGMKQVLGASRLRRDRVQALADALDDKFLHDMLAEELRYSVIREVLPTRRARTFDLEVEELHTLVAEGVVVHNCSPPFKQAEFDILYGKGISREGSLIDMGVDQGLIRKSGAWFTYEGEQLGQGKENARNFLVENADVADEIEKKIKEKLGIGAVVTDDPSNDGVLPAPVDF
FBA Mtb inh: inhibits M. tuberculosis FBA enzyme; P9WQA3; purified M. tuberculosis FBA, fluorescence read-out; inhibition, % at 1 µM; 360,000 tested, 2.3% active; AID 588726; in the data active means inhibition above about 27%;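 further: 0% = vehicle and 100% = reference inhibitor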
* marks the source's active call; other numbers are inactive results. The list is not random: actives were taken first. Their share in the collection is about 4.2%.

Screening COC(=O)c1c(-c2ccc(S(C)(=O)=O)cc2)sc2cc(OC)ccc12 returned GDH-TPI counter 12.9, PrPC surface inh -17.5 and FBA Mtb inh 189.9*.
CCOc1cc2[nH]c(=S)n(CCOC)c(=O)c2cc1OCC was read as GDH-TPI counter 32.7*, BJeLR lethal 6.7, PrPC surface inh 12.4, RecA splice inh 0.8 and FBA Mtb inh 0.8.
Cc1ccc(C(=O)N/C(=C/c2ccc(-c3cccc([N+](=O)[O-])c3)o2)C(=O)NC(C)C)cc1 was read as GDH-TPI counter 49.4*, BJeLR lethal 0.2, PrPC surface inh -4.8, RecA splice inh -1.0 and FBA Mtb inh -2.8.
Screening O=S1(=O)c2ccc(Br)cc2OC[C@@H](Cc2ccccc2)N1Cc1cn(Cc2ccc(C(F)(F)F)cc2)nn1 returned PrPC surface inh -5.4.
`COC1=C[C@H](C(=O)NCc2ccccc2)[C@H](C)[C@@H](c2ccccc2)CC1=O` gave PrPC surface inh 7.9.
N#CC(C#N)=C1C=CC=CN1/C(=C\c1ccco1)C(=O)c1ccc(-c2ccccc2)cc1 was read as GDH-TPI counter 26.6, PrPC surface inh 1.9 and FBA Mtb inh 2.0.
Cn1cc(C(=O)N/N=C/c2cccs2)c2ccccc21 was read as GDH-TPI counter 42.7*, BJeLR lethal -0.3, PrPC surface inh 5.9, RecA splice inh 0.7 and FBA Mtb inh -0.8.
`Cn1c(=O)c2cc(NC(=O)CC(C)(C)C)ccc2n1-c1ccccc1F` gave GDH-TPI counter 5.6, PrPC surface inh 4.5 and FBA Mtb inh 173.7*.
Screening Cn1c(=O)c2c(nc(N/N=C/c3cccnc3)n2Cc2ccccc2)n(C)c1=O returned GDH-TPI counter 31.0*, BJeLR lethal 8.4, PrPC surface inh -11.1, RecA splice inh -2.0 and FBA Mtb inh 0.8.
`Cc1cc(-c2ccc(/C=N/n3cnnc3)o2)ccc1Cl` gave GDH-TPI counter 33.0*, BJeLR lethal 1.3, PrPC surface inh -18.2, RecA splice inh -0.6 and FBA Mtb inh -1.5.
Screening O=C(CSc1nnc(-c2ccccc2F)n1Cc1ccco1)Nc1ccccc1-c1ccccc1 returned PrPC surface inh -1.2.
Screening COc1ccccc1CCNC(=O)c1cc(C2CC2)nc2c1cnn2C(C)C returned GDH-TPI counter -2.8, PrPC surface inh 5.9 and FBA Mtb inh -1.1.
For Cn1nc(-c2ccc(Cl)cc2)c2cc(C(=O)N3CCCC3)sc21 the results were GDH-TPI counter 8.2, BJeLR lethal 3.3, PrPC surface inh -2.8 and FBA Mtb inh 1.9.
For Cc1c(C#N)c(NC(=O)CCl)n(Cc2ccc(F)cc2)c1C the results were GDH-TPI counter 0.0, BJeLR lethal 1.6, PrPC surface inh -10.2, RecA splice inh 56.5* and FBA Mtb inh 0.2.
Screening c1ccc2c3c(cc(N4CCOCC4)c2c1)OC1(N2CCOCC2)CCCCC1O3 (centres undefined) returned GDH-TPI counter 0.8, BJeLR lethal 0.7, PrPC surface inh 4.8, RecA splice inh 2.3 and FBA Mtb inh 89.5*.
`CN1C=C/C(=C\c2cc[n+](C)c3ccccc23)c2ccccc21` gave GDH-TPI counter 0.6, BJeLR lethal 27.3, PrPC surface inh -31.9, RecA splice inh 70.6* and FBA Mtb inh 0.3.
Screening COc1ccc2oc(=O)c(C(=O)Oc3ccc(NC(C)=O)cc3)cc2c1 returned GDH-TPI counter 17.7, BJeLR lethal 13.8, PrPC surface inh 0.4, RecA splice inh -10.0 and FBA Mtb inh 31.3*.
For CCOCCOC(=O)c1[nH]c2c(c1C)C(=O)CC(c1cccs1)C2 (centres undefined) the results were GDH-TPI counter 6.2, BJeLR lethal 65.1*, PrPC surface inh 9.0, RecA splice inh 1.2 and FBA Mtb inh -3.0.
For COc1c2ccccc2nc2ccccc12 the results were GDH-TPI counter 11.1, BJeLR lethal 12.1, PrPC surface inh 2.7, RecA splice inh -184.8 and FBA Mtb inh 143.4*.
For O=C(NCCc1ccccc1)OCc1cn(-c2cccc(F)c2F)nn1 the results were PrPC surface inh -4.3.
Screening C=CCNC(=O)CSc1nc2c(c(=O)[nH]1)CCCC2 returned PrPC surface inh -8.4.
For CCC(CC)C1C(C#N)=C(N)Oc2n[nH]c(-c3ccccc3)c21 (centres undefined) the results were GDH-TPI counter 9.0, BJeLR lethal -5.4, PrPC surface inh 16.9, RecA splice inh 3.6 and FBA Mtb inh 0.1.
Screening COCc1cc(C)n(CC(=O)N/N=C/c2ccc(-c3ccc(Cl)c(C(=O)O)c3)o2)c(=O)c1C#N returned GDH-TPI counter 68.9*, BJeLR lethal -7.0, PrPC surface inh -10.1, RecA splice inh -1.8 and FBA Mtb inh 5.2.
`COc1cccc(N(C(=O)c2snc(C(N)=O)c2N)C(C(=O)NCc2ccccc2)c2ccc(O)cc2)c1` (centres undefined) gave GDH-TPI counter 7.5, BJeLR lethal 5.0, PrPC surface inh -6.1, RecA splice inh 1.0 and FBA Mtb inh 12.6.
BrC(=C\c1ccccc1)/C=N/N1CCN(Cc2ccccc2)CC1 was read as GDH-TPI counter 8.6, BJeLR lethal 2.3, PrPC surface inh 3.4, RecA splice inh 5.4 and FBA Mtb inh -3.1.
O=C(Nc1ccc(C(=O)O)cc1)/C(=C\c1ccco1)NC(=O)c1ccc(Br)cc1 was read as GDH-TPI counter 40.2*, PrPC surface inh -12.6 and FBA Mtb inh -0.9.
O=C(Nc1cccc(C(=O)O)c1)/C(=C\c1ccc2c(c1)OCO2)NC(=O)c1ccccc1Br was read as GDH-TPI counter 36.0*, PrPC surface inh 2.1 and FBA Mtb inh -1.1.
For CCCNC(=O)Nc1nc2ccccc2s1 the results were GDH-TPI counter -1.3, BJeLR lethal 1.2, PrPC surface inh -0.8, RecA splice inh -0.2 and FBA Mtb inh 4.5.
Screening CCOC(=O)CSc1nnc(C)c(=O)[nH]1 returned GDH-TPI counter -7.5, BJeLR lethal 9.3, PrPC surface inh 2.2, RecA splice inh 0.0 and FBA Mtb inh -1.8.
COc1cc2c(cc1OC)C(C)N(C(=O)c1cc3c(=O)oc4ccc(C)cc4c3s1)CC2 (centres undefined) was read as GDH-TPI counter 5.0, BJeLR lethal -6.2, PrPC surface inh -4.7, RecA splice inh -3.0 and FBA Mtb inh -1.3.
For Cc1ccc(S(=O)(=O)Oc2ccccc2/C=N/Nc2ccc(C(=O)O)cc2)cc1 the results were GDH-TPI counter 50.6*, BJeLR lethal 3.7, PrPC surface inh 3.6, RecA splice inh 5.6 and FBA Mtb inh 12.1.
`CCOC(=O)c1cn(Cc2ccccc2)nc1-c1ccccc1` gave GDH-TPI counter 0.8, BJeLR lethal 4.2, PrPC surface inh 5.8, RecA splice inh 6.4 and FBA Mtb inh 0.1.
Cc1oc2cc3oc(=O)c(CCC(=O)N4CCC(C(=O)O)(c5ccccc5)CC4)c(C)c3cc2c1C was read as GDH-TPI counter 9.0, PrPC surface inh 9.9 and FBA Mtb inh 3.3.
For COc1ccc(NC(=O)c2cc3ccccc3o2)cc1 the results were GDH-TPI counter 10.9, BJeLR lethal 0.8, PrPC surface inh -0.5, RecA splice inh 1.5 and FBA Mtb inh 2.5.
`CCOC(=O)[C@]12Cc3cc(OC)ccc3[C@H]1N(C)C(=O)c1ccccc12` gave PrPC surface inh 2.1.
